# Compound activity as filed in PubChem.
# Jurkat NFkB inh: inhibitors of the PMA/ionomycin-induced NF-kB reporter in Jurkat cells. inhibition, % at 4 µM. 330,000 compounds, 0.53% hits. PMA/ionomycin-induced NF-kB luciferase reporter, luminescence; in the data active = inhibition above about 50%
# Shn3 inh set2: inhibitors of Schnurri-3 3'UTR reporter in osteoblasts. Clone20 osteoblast Shn3 3'UTR firefly luciferase, 24 h. inhibition, % at 12.5 µM. 360,000 compounds, 0.52% hits. AID 588674;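 active = mean inhibition of at least 75% with every replicate also reaching 75%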;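 note: 0% = median of neutral control wells and 100% = pilot-screen positive control compound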
# Mdm2-MdmX inh: inhibitors of human Mdm2/MdmX interaction; O15151+Q00987; SaOS-2 split-luciferase Mdm2/MdmX complementation, luminescence; inhibition, % at 8 µM; 330,000 compounds, 3% hits; AID 485346;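 active = inhibition of at least 50% at 8 µM in the primary screen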
# 697 NFkB inh: inhibitors of the PMA/ionomycin-induced NF-kB reporter in 697 B cells; 697 B-cell NF-kB luciferase reporter, 16 h; inhibition, % at 4 µM; 330,000 compounds, 0.33% hits; in the data active = inhibition above about 35%
# Gli-Sufu block: antagonists of Gli-Sufu signaling; Sufu-KO-LIGHT fibroblasts, Gli luciferase reporter luminescence; inhibition, % at 5 µM; 340,000 compounds, 0.74% hits; AID 588413;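 active = inhibition above about 55%, limit read from the data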;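 note: 0% = DMSO-treated cells and 100% = wells with medium but no cells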
# Jurkat NFkB conf: lowers PMA/ionomycin-induced NF-kB signal in Jurkat cells. Jurkat NF-kB luciferase, 16 h. shares compounds with Jurkat NFkB inh. inhibition, % at 4 µM. AID 435020. 2,700 compounds, 27% hits;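 active = inhibition reaching about 45% at 4 µM in either replicate, limit read from the data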;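 note: plate controls were PMA/ionomycin stimulated DMSO wells for no effect and unstimulated DMSO wells for full effect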
# 697 NFkB conf: inhibitors of the PMA/ionomycin-induced NF-kB reporter in 697 B cells, retest. shares compounds with 697 NFkB inh. 697 B-cell NF-kB luciferase, 16 h. inhibition, % at 4 µM. 2,000 compounds, 35% hits; in the data active = inhibition mostly above about 28%, no sharp cut-off; inactive = mostly below about 22%
# Mdm2 MdmX conf: human Mdm2/MdmX binding inhibition, confirmed. shares compounds with Mdm2-MdmX inh. luminescent assay. inhibition, % at 8 µM. 10,000 compounds, 55% hits; in the data active = inhibition above about 40%
# FLuc counter: inhibits full-length luciferase, flagging false Mdm2/MdmX hits; shares compounds with Mdm2-MdmX inh; SaOS-2 full-length luciferase counterscreen, luminescence; inhibition, % at 8 µM; 6,200 compounds, 77% hits;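 active = mean inhibition at 8 µM reaching about 37%, which flags the compound as non-specific, limit read from the data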;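 note: p53-null SaOS-2 cells with luciferase driven by a doxycycline-inducible promoter; compound on cells about two nights before reading with doxycycline added after day one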
# * marks the source's active call; other numbers are inactive results; . = no result given. A selection: hits, their analogues and other compounds. The true share with any hit is near 3.8%.
SMILES,Jurkat NFkB inh,Shn3 inh set2,Mdm2-MdmX inh,697 NFkB inh,Gli-Sufu block,Jurkat NFkB conf,Mdm2 MdmX conf,FLuc counter,others
COc1ccc(/C=N\NC(=O)c2cccc(F)c2)cc1COc1ccccc1,52*,20,58*,12,49,53*,64*,75*,
c1ccc(-c2cccc(-c3ccccn3)n2)nc1,92*,88*,66*,-5,85*,83*,79*,18,
CCNc1nc(NC(C)C)nc(ON=C(C)C)n1,8,.,14,14,.,.,.,.,
O=S1(=O)Nc2c(ccc3cccnc23)-c2ccccc21,69*,88*,100*,-82,82*,54*,97*,54*,
COc1cc(/C=N/N(C)c2ccccc2)ccc1O,-163,-80,-117,-182,-97,5,.,.,
CCOC(=O)c1cnc2c(-c3ccccc3)cnn2c1N,-163,-72,-95,-232,-136,-128,.,.,
CCOc1ccc(OCc2ccc(C(=O)NN)o2)cc1,-20,-56,-20,-102,-65,.,.,.,
Cc1c(C(=O)OCC(C)C)[nH]c2c1C(=O)CC(c1ccco1)C2 (centres undefined),65*,64,75*,-29,44,6,54*,77*,
CCN1/C(=C/c2ccc3cc(C)ccc3[n+]2CC)Sc2ccccc21,96*,84,97*,86*,89*,69*,95*,8,697 NFkB conf=49*
Cc1cc(C(=O)CSc2nnc(N)s2)c(C)n1CCc1ccc(Cl)cc1,-15,-17,3,12,-4,.,.,.,
Cc1cc(=O)n2nc(N3CCCC(C(=O)NC4CCC(C)CC4)C3)sc2n1 (centres undefined),-5,8,20,3,-26,.,.,.,
COc1ccc(/C=N/NC(=O)CCn2cnc(-c3ccccc3)c2-c2ccccc2)cc1,57*,-7,58*,8,22,27,72*,96*,
Cc1cccnc1Nc1nc(-c2ccccn2)cs1,81*,28,74*,-347,-8,8,36,.,697 NFkB conf=-175
CCCCc1nnc(NC(=O)CSCc2cc(=O)n3c(C)csc3n2)s1,2,-14,25,14,-3,.,.,.,
c1ccc(-c2nnc(-c3ccccn3)nn2)nc1,-75,-40,-37,-108,-104,.,.,.,
O=C(Nc1ccc(-c2nc3ccccc3s2)c(O)c1)C1=COCCO1,-242,-10,-47,-335,-75,-72,.,.,697 NFkB conf=-134
CCOC(=O)c1ccc(N2CCOCC2)c(NC(=O)c2c(-c3ccccc3)noc2C)c1,64*,13,60*,-17,-4,13,67*,54*,
COc1ccc(C2c3c(-c4ccccc4O)n[nH]c3C(=O)N2CCc2ccc(OC)c(OC)c2)cc1 (centres undefined),-25,12,30,2,-17,.,.,.,
Cc1ccc(-c2noc(CCC(=O)Nc3cccc(C(=O)NC4CC4)c3)n2)cc1,.,0,.,.,.,.,.,.,
Cn1c(/C=C/c2ccc([N+](=O)[O-])o2)nc2ccccc2c1=O,82*,96*,91*,-35,82*,26,70*,53*,
COc1ccc(S(=O)Cc2ccc(C(=O)N3CCN(c4cccc(C)c4C)CC3)o2)cc1 (centres undefined),51*,40,50*,-118,26,20,55*,36*,
CC1=C(C(=O)OCc2ccc3c(c2)OCO3)C(c2ccc(F)cc2)NC(=O)N1 (centres undefined),59*,7,91*,-37,-12,34,92*,49*,
O=C(/C=C/c1ccccc1)Nc1cccc(C(=O)O)c1,82*,69,68*,82*,-80,76*,64*,20,697 NFkB conf=79*
C/C(=N\NC(=O)c1ccc(Cl)c(Cl)c1)c1ccccn1,98*,91*,83*,-74,54,53*,81*,26,
Cc1cccc(/C(N)=N/OC(=O)c2ccc(Cl)cc2Cl)c1,-202,-22,-60,-358,-93,-53,.,.,697 NFkB conf=-277
SMILES,Jurkat NFkB inh,Shn3 inh set2,Mdm2-MdmX inh,697 NFkB inh,Gli-Sufu block,Jurkat NFkB conf,Mdm2 MdmX conf,FLuc counter,others
O=C(O)CCCN1C(=O)C2C3C=CC(C2C1=O)C1C(=O)N(CCCC(=O)O)C(=O)C31 (centres undefined),-11,-7,19,12,-24,.,.,.,
NS(=O)(=O)c1ccc(CNC(=S)NCc2ccc(F)cc2)cc1,-4,-9,-6,-53,-2,.,.,.,
CN(CC1COc2ccccc2O1)C(=O)CSc1ncccn1 (centres undefined),-9,-60,-4,-15,-7,.,.,.,
O=C(/C=C/c1cccc(F)c1)N1CCc2ccccc21,-197,-40,-291,-245,-130,-140,.,.,
COc1cc2c(c(OC)c1OC)-c1ccc(OC)c(=O)cc1C(NC(C)=O)CC2 (centres undefined),63*,-37,60*,-149,45,60*,58*,118*,
CN(C)CCNC(=O)CCn1nc(-c2ccc(Cl)cc2)ccc1=O,-7,16,-1,13,-9,.,.,.,
O=C(COC(=O)CCc1ccccc1)NC1CCS(=O)(=O)C1 (centres undefined),5,-1,6,-1,-8,.,.,.,
CCCC(=O)NC(c1ccccc1Cl)c1c(O)ccc2ccccc12 (centres undefined),7,-2,31,-10,-5,.,.,.,
COc1cc(C(=O)NCC(=O)N/N=C/c2ccc(-c3cccc([N+](=O)[O-])c3)o2)cc(OC)c1OC,12,-3,39,26,-30,.,.,.,
C=C1/C=C(\C)[C@](C)(O)C[C@H](O)CC(=O)[C@H](O)[C@@H](O)[C@H](C)C[C@H](C)OC(=O)/C(C)=C/CC/C=C/[C@@H]2O[C@H]2C[C@H](C)C1,57*,.,97*,37*,.,12,-28,.,697 NFkB conf=17
CCC(=O)NC(c1cccs1)c1ccc2cccnc2c1O (centres undefined),63*,79,82*,-41,81*,47*,84*,23,
CCN(CC)CCCCNc1ncc2cc(-c3cc(OC)cc(OC)c3)c(NC(=O)NC(C)(C)C)nc2n1,75*,40,94*,8,28,-4,88*,20,
C/C(=N\Nc1cccc2cccnc12)c1ccc[nH]1,-216,-82,-317,-147,-117,-2,.,.,
